Rows were chosen to be rich in hits. Some 19% of all compounds tested hit in one or more screens of this group.
TDP1 cell noCPT = qHTS for Inhibitors of human tyrosyl-DNA phosphodiesterase 1 (TDP1): qHTS in cells in absence of CPT; Potency, µM (highest dose often 46.2 µM), actives largely listed as inhibitors; DT40 Tdp1-/- hTDP1 cells, no CPT, ATP luminescence, 48 h; actives 15% (n = 420,000); further: nearly all actives have a fitted effect of over 55% in size
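No-CPT arm: Tdp1-/-;hTDP1 DT40 cells (400/well) plus compounds, incubated ≥48 hr at 37 °C. Readout CellTiter-Glo luminescence.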
HT1080-NT tox = kills 2HG-producing HT-1080-NT fibrosarcoma cells; actives 1.6% (n = 360,000); Potency, µM (doses to about 46.1 µM), hits mostly cytotoxic; HT-1080-NT fibrosarcoma viability, CellTiter-Glo ATP luminescence, 48 h;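 further: NT is the 2HG producing partner of a matched IDH1 knockdown line; nearly all actives have a fitted effect of over 55% in size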
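Luminescent CellTiter-Glo readout after 48 hours of compound exposure at 37 degrees C defined viability of HT-1080-NT cells. Activity was normalized to DMSO wells and cell-free media wells; concentration-response curves were fitted and assigned curve classes.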
IL1B secr inh = inflammasome signaling inhibition, IL-1 beta readout; actives 4.7% (n = 360,000); THP-1 LPS/ATP IL-1B secretion, AlphaLISA, 16 h; hits give low values; activity change, % at 57.5 µM; in the data active means activity change below about -50%; inconclusive means mostly about -30% to -49%
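THP-1 cells pretreated 1 hr with compounds (up to 57.5 uM final), then stimulated with LPS (250 ng/mL final) plus ATP (1.25 mM final); secreted IL-1B measured by AlphaLISA after 16 hr, decreased signal indicating inhibition.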
TDP1 cell CPT = growth inhibition of DT40 Tdp1-/-;hTDP1 cells with camptothecin (screen for TDP1 inhibitors); chicken DT40 Tdp1-/-;hTDP1 cells + 20 nM CPT, ATP luminescence, 48 h; Potency, µM (titrated, usually from 46.2 µM), hits mostly inhibitors; actives 12% (n = 420,000); AID 686979; further: nearly all actives have a fitted effect of over 55% in size
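Chicken DT40 Tdp1-/- cells stably complemented with human TDP1 were seeded at 400 cells/well in medium containing 20 nM camptothecin, exposed to pin-transferred compounds, and grown at 37 °C for at least 48 hr. Viability was read as ATP luminescence.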
uPA generation = cell surface uPA generation inhibition; cell surface uPA generation assay, qHTS; Potency, µM (titrated, usually from 38.3 µM), actives largely listed as inhibitors; actives 0.31% (n = 330,000); active means well fitted inhibition curve with a large enough effect; inconclusive means small, poorly fitted or top-dose-only effect; inactive means no such curve, though single readings can be large or run the other way; tested in mouse RAW 264.7 cells; further: nearly all actives have a fitted effect of over 55% in size
HT1080 IDH1KD tx = kills HT-1080 cells with IDH1 knockdown. HT-1080 IDH1 knockdown viability, ATP luminescence, 48 h. Potency, µM (series often up to 46.1 µM), hits mostly cytotoxic. actives 2% (n = 360,000)
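Viability of IDH1-knockdown HT-1080 fibrosarcoma cells was assessed by CellTiter-Glo after 48 h at 37 °C with titrated compound; concentration-effect curves were classified by fit quality and response size.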
Numbers stand for hits; . = inactive; ? = inconclusive; / = no result given; ! = a repeat was not active; [ ] = another dose, or the depositor's remark. Unless noted, the call rests on the fitted dose curve; in most records, active means well fitted curve in the direction sought with a large enough effect; inconclusive means small, poorly fitted or top-dose-only effect, or another doubt; inactive means no such curve, though single readings can be large; an effect the other way counts as inactive or inconclusive.

SMILES	TDP1 cell noCPT	HT1080-NT tox	IL1B secr inh	TDP1 cell CPT	uPA generation	HT1080 IDH1KD tx
COc1ccc(C(=O)OCC(=O)c2ccc3c(c2)NC(=O)CO3)cc1OC	.	.	.	.	.	.
COc1ccc(C(=O)NCC(=O)OCC(=O)Nc2ncc(Cl)cc2Cl)cc1[N+](=O)[O-]	.	.	.	.	.	.
CCN(CC)S(=O)(=O)c1ccc(C(=O)Nc2nnc(COC)o2)cc1	.	.	.	.	.	.
CCN(CC)c1cc(C)c2cc(NC(=O)c3cccc(OC)c3OC)ccc2n1	6.51µM	/	/	16.4µM	/	/
CC(C)(C)CNC(=O)[C@]1(C)CCC[C@@]2(C)C3CC[C@@]4(C)C[C@]3(CCC21)CC4=O (stereo partly drawn)	23.1µM	.	.	?	.	.
CCOC(=O)N1CCN(S(=O)(=O)c2ccc(C(=O)Nc3nnc(C)o3)cc2)CC1	.	?	.	.	.	.
CCc1ccc(NC(=O)CSc2nc3ccccc3c(=O)n2CCCN2CCC(C)CC2)cc1	23µM	?	-100	?	.	21µM
CCc1noc2c1/C(=N\O)CC(c1ccccc1)C2 (stereo not drawn)	16µM	.	.	?	.	.
COc1ccc(-c2nc3c(c(SCC(=O)Nc4cccc(O)c4)n2)Cc2c(CO)cnc(C)c2O3)cc1	18µM	.	.	?	.	.
COc1cccc(OC)c1C(=O)Nc1ccc(S(=O)(=O)Nc2nccc(C)n2)cc1	.	/	/	.	/	/
Cc1nc(C(F)(F)F)ccc1C(=O)N1CCC1(C)C(=O)NS(=O)(=O)c1ccc2ccccc2c1 (stereo not drawn)	.	.	.	.	/	?
CCOC(=O)c1nc2cc3n(c(C)c-2c1C)C(C)C(C)=C3C (stereo not drawn)	13µM	.	-62	?	.	.
Oc1ccccc1-c1cc(-c2cccc(F)c2)n[nH]1	.	.	.	.	.	.
CC1CC(C)CN(C(=O)COC(=O)c2c[nH]c3ccccc23)C1 (stereo not drawn)	.	.[9.24 µM]	.	.	.	.
COc1cc2cc3c(N)c(C(=O)NCc4ccco4)sc3nc2cc1OC	15µM	.	-58	23µM	.	.[9.24 µM]
O=C(N/N=C(/CC(=O)c1cccs1)C(F)(F)F)c1ccc(O)cc1	.	.	.	.	.	.
COC(=O)Cc1sc(-c2ccccn2)nc1-c1ccccc1	16.4µM	.	.	?	.	.
COc1cc(N)c(Cl)cc1C(=O)OCC(=O)N1CCCCCC1	.	.	.	.	.	.
O=c1cnc2cncnc2n1Cc1ccc(F)cc1	4.1µM	/	/	4.1µM	/	/
Cc1ccc(C(=O)N2CCN(c3cccc(C)c3C)CC2)cc1S(=O)(=O)N1CCOCC1	23.1µM	.	.	16.4µM	.	.
COc1ccccc1Nc1ncc2c(n1)CCN(Cc1ccc(C)s1)C2	.	/	/	.	/	/
O=C(NCCSc1ccccc1)c1ccccc1	.	.	.	.	.	.
Cc1ccc(CN2CCC(C)(Oc3ccc(Cl)cc3)C2)cc1 (stereo not drawn)	?	.	.	?	/	.
C[C@@H]1CN([C@H](C)CO)S(=O)(=O)c2ccc(Br)cc2O[C@H]1CN(C)S(C)(=O)=O	.	.	.	.	/	.
Cc1noc(/C=C/c2ccccc2F)c1S(=O)(=O)N1CCC(C(=O)Nc2ccc(C#N)cc2)CC1	8.2µM	/	/	12µM	/	/
SMILES	TDP1 cell noCPT	HT1080-NT tox	IL1B secr inh	TDP1 cell CPT	uPA generation	HT1080 IDH1KD tx
O=C1[C@H]2[C@@H]3CCN1CCC[C@@H]2C=C[C@@H]3c1ccc(Br)cc1	18.4µM	.	.	?	/	?
COc1ccc2c(c1)[nH]c1c(=O)n(CCCn3ccnc3)cnc12	.	.	.	.	.	.
Cc1cc2nc(/C(C#N)=C/c3ccncc3)[nH]c2cc1C	16µM	?	.	18µM	.	23µM
CCC1CN(C(=O)N2CCC(C(=O)N3CCN(c4ccc(F)cc4)CC3)CC2)c2ccccc2O1 (stereo not drawn)	20.6µM	/	/	13µM	/	/
COCCn1c(=O)c(-c2ccc(F)cc2)nc2cnc(OCc3ccccc3)nc21	.	/	/	.	/	/
Cc1[nH]nc(-c2cccnc2)c1N=NN(C)C	1.5µM	21µM	-104	0.82µM	.	21µM
N#CCn1c(CN2CCCC2)nc2ccccc2c1=O	.	.	.	.	.	.
COC(=O)COc1cc(OCC(=O)OC)c2c(C)c(Cl)c(=O)oc2c1	.	.	-83	.	.	.
COc1ccccc1/C=C/c1onc(C)c1S(=O)(=O)N1CCC(C(=O)N2CCC(C)CC2)CC1	16µM	/	/	21µM	/	/
CCN(CC)Cc1c(O)ccc2c(=O)c(-c3ccccc3Cl)coc12	.	.	.	.	.	.
CCN(CC)C(=O)CSc1nc2sc3c(c2c(=O)n1CCCOC)CCC3	?	.	-55	?	.	.
CC(C)c1ccc(NC(=O)C2Cc3ccccc3N2C(=O)c2ccccc2)cc1 (stereo not drawn)	5.8µM	/	/	18.4µM	/	/
CC1=C(CC(=O)c2ccc(Cl)cc2)C(=O)c2ccccc2C1=O	16µM	?	.	23µM	/	11µM
O=C(c1ccc(F)cc1)N1CCCC(c2nc(-c3ccncc3)no2)C1 (stereo not drawn)	?	.	.	?	.	.
CCN1CCN(CCCNC(=O)c2cc3c(=O)n(C)c4ccccc4c3s2)CC1	10.3µM	/	/	?	/	/
Cc1ccc2c(c1)C(c1ccc(F)cc1)N(C(=O)c1ccc(S(=O)(=O)N3CCCCC3)cc1)CC(=O)N2 (stereo not drawn)	?	/	/	18µM	/	/
O=c1[nH]cnc2c1ncn2[C@@H]1C[C@@H](O)[C@H](CO)O1	.	?	.	?	.	.
COc1ccc(/C=C/C(=O)c2ccc(O)cc2)cc1CN1CCOCC1	29.1µM	.	-133.2	?	.	?
CC1CCc2sc(C(=O)NCc3ccccn3)cc2C1 (stereo not drawn)	16µM	.	.	18µM	.	.
COc1ccc(NC(=O)CN2C(=O)COc3ccc(S(=O)(=O)Nc4ccccc4)cc32)cc1	.	/	/	.	/	/

Screening results as filed in PubChem BioAssay.
